About 83,000 compounds went through this panel and 20% of them were active in at least one assay; those are over-represented in the sample as a whole.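 In brief: 96-well plates, 48 h treatment, single concentration, percent growth endpoint.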 Unmarked numbers belong to inactive results. The source made the active and inactive calls. Rule for the calls: active = growth percent below 10; inactive = the rest.
How the values were obtained:
Test in all cases: NCI-60 one-dose screen, 48 h (100 = growth as untreated, 0 = no growth, -100 = all killed)
Details in all cases: 10 µM unless noted
NCI-H23 lung = system: NCI-H23 lung
NCI-H226 lung = system: NCI-H226 lung
NCI-H322M lung = system: NCI-H322M lung
HOP-62 NSCLC = system: HOP-62 NSCLC
NCI-H460 lung = system: NCI-H460 lung
HOP-92 NSCLC = system: HOP-92 NSCLC
A549/ATCC NSCLC = system: A549/ATCC NSCLC
786-0 renal = system: 786-0 renal
COLO 205 colon = system: COLO 205 colon
DU-145 prostate = system: DU-145 prostate
K-562 leukemia = system: K-562 leukemia
MALME-3M melanoma = system: MALME-3M melanoma
MDA-MB-231 breast = system: MDA-MB-231 breast
RXF 393 renal = system: RXF 393 renal
SF-268 CNS = system: SF-268 CNS
SF-295 CNS = system: SF-295 CNS
SF-539 CNS = system: SF-539 CNS
UACC-257 melanoma = system: UACC-257 melanoma
M14 melanoma = system: M14 melanoma

Row | SMILES | growth (NCI-H23 lung) | growth (NCI-H226 lung) | growth (NCI-H322M lung) | growth (HOP-62 NSCLC) | growth (NCI-H460 lung) | growth (HOP-92 NSCLC) | growth (A549/ATCC NSCLC) | growth (786-0 renal) | growth (COLO 205 colon) | growth (DU-145 prostate) | growth (K-562 leukemia) | growth (MALME-3M melanoma) | growth (MDA-MB-231 breast) | growth (RXF 393 renal) | growth (SF-268 CNS) | growth (SF-295 CNS) | growth (SF-539 CNS) | growth (UACC-257 melanoma) | growth (M14 melanoma)
1 | Cc1n(Cc2ccc3ccccc3c2)c2ccccc2[n+]1Cc1ccc2ccccc2c1 | -29.5% (active) | -9.12% (active) | 9.37% (active) | -62% (active) | -73.9% (active) | -68.2% (active) | 8.96% (active) | -92.8% (active) | -77.1% (active) | 0.672% (active) | -63.1% (active) | -39.7% (active) | -83.6% (active) | -88% (active) | -67.6% (active) | -37.6% (active) | -56.4% (active) | -53.9% (active) | -69% (active)
2 | CC[N+](CCCCCCCCCC[N+](CC)(c1ccccn1)c1ccccn1)(c1ccccn1)c1ccccn1 | 1.17% (active) | 33.2% | -15.8% (active) | 10.7% | 0.887% (active) | -22.5% (active) | 1.29% (active) | 34.5% | -80% (active) | 13.6% | -2.68% (active) | -10.7% (active) | 15.9% | 46.1% | 17.1% | -71.2% (active) | 11% | -19.2% (active) | 
3 | CC1CN(CC(O)c2ccc(Br)cc2)CCO1 (configuration not stated) | 104% | 109% | 107% | 108% | 108% | 82.5% | 102% | 102% | 98.1% | 114% | 96.9% | 116% | 123% | 124% | 99.9% | 112% | 106% | 105% | 104%
4 | O=c1[nH]c(SCc2ccccc2)nc2nc(Nc3ccc(NC(=S)Nc4ccccc4)cc3)nc(-c3ccc(O)cc3O)c12 | 97.3% | 93.2% | 121% | 102% | 103% | -2.6% (active) | 105% | 94.7% | 98.2% | 112% | 90.6% | 75% | 98% | 66.2% | 92.6% | 101% | 91.8% | 109% | 
5 | CC(=O)OC1Oc2cc(C)c(C)cc2-c2oc(=O)c(-c3ccccc3)cc21 (configuration not stated) | 46.3% | -6.38% (active) | 33.5% | 48% | 4.89% (active) | -41.5% (active) | 24.8% | 33.5% | 0.826% (active) | 15% | -0.66% (active) | -4.37% (active) | 43.7% | -35.3% (active) | 36.8% | -39.9% (active) | -37.1% (active) | 74.5% | 
6 | O=c1oc2c(cc1-c1ccc([N+](=O)[O-])cc1)C(O)Oc1ccccc1-2 (configuration not stated) | 89.3% | 101% | 107% | 98.1% | 97.2% | -13.6% (active) | 78.7% | 98% | 93.5% | 142% | 76.8% | 77.6% | 114% | 49.1% | 94.7% | 67.9% | 93.8% | 89.3% | 
7 | COc1cc(/C=N/NC(=O)c2ccc(C(F)(F)F)nc2Nc2cc(Cl)ccc2C)cc(OC)c1OC | 104% | 96.6% | 105% | 99.7% | 108% | -30% (active) | 103% | 97.7% | 109% | 154% | 83.8% | 61.8% | 86.3% | 77.7% | 88.9% | 70.9% | 103% | 112% | 
8 | N/C(=N\C(N)=N\c1nc2ccccc2s1)c1ccnc(Cl)c1 | 43.4% | 48.8% | 70.1% | 44.4% | 17.3% | 73.9% | 47.4% | 41.1% | 18.1% | 26.9% | 8.95% (active) | 64.9% | 49.7% | -6.26% (active) | 61.5% | 17.6% | 7.12% (active) | 74.4% | 27.9%
9 | Cc1cc2c(cc1C)[n+](Cc1ccc3ccccc3c1)cn2Cc1ccc2ccccc2c1 | -71.8% (active) | -25.5% (active) | -8.28% (active) | -73% (active) | -76.8% (active) | -80.8% (active) | -71.3% (active) | -88.9% (active) | -67.8% (active) | -89.5% (active) | -57.3% (active) | -78.7% (active) | -75.7% (active) | -87% (active) | -81.2% (active) | -80.9% (active) | -93.2% (active) | -55.6% (active) | 
10 | COc1ccc(C2=NN(C(C)=O)C(c3cccc(Nc4ccnc5cc(Cl)ccc45)c3)C2)cc1 (configuration not stated) | 60.7% | 74.5% | 63.9% | 38% | 64.9% | 32.7% | 45.5% | 58.6% | 19.1% | 62.3% | 18.3% | 65.8% | 63% | 51.1% | 48.2% | 52.5% | 72.7% | 49.2% | 40.2%
11 | CCNCCCn1c2c(c3ccc(F)cc3c1=O)C(=O)c1cc(OC)cnc1-2 | -40.4% (active) | -59.1% (active) | -3.52% (active) | -29% (active) | -27.1% (active) | -15.5% (active) | -62.6% (active) | -38.4% (active) | -32% (active) | -2.92% (active) | 1.44% (active) | -68.7% (active) | 3.91% (active) | -80.8% (active) | 1.76% (active) | -21% (active) | -25.7% (active) | -20.4% (active) | -25.9% (active)
12 | CC(NNC(=S)N1CCCCCC1)c1ccc2ccccc2n1 (configuration not stated) | 60.9% | 45.3% | 27.2% | 42.7% | 12.5% | 65.7% | 13.9% | 40% | 20.1% | 36.2% | 18.2% | 29.1% | 41.6% | 58.3% | 39.7% | -10.9% (active) | 18.6% |  | 
13 | Cc1n(Cc2ccc3ccccc3c2)cc[n+]1Cc1ccc2ccccc2c1 | 5.53% (active) | 19% | 48.9% | 18% | 9.12% (active) | -20.3% (active) | 42.3% | 34% | -57.2% (active) | 35.2% | 10.2% | -20.9% (active) | -24.3% (active) | 3.41% (active) | 18.9% | 15.4% | 5.68% (active) | -28.5% (active) | -15.7% (active)
14 | O=C(NN1C(=O)c2cc(C(=O)O)c(C(=O)O)cc2C1=O)c1ccncc1 | 108% | 95% | 102% | 99.3% | 111% | 4.14% (active) | 119% | 107% | 105% | 144% | 62.4% | 76.8% | 80.6% | 127% | 93.5% | 102% | 112% | 114% | 
15 | COc1cc(/C=C/C(=O)c2c(C)n([O-])c3ccc(Cl)cc3[n+]2=O)cc(OC)c1OC | 81.7% | 80.7% | 90.5% | 110% | 64.3% | 78.6% | 71.7% | 94.4% | 86.8% | 66.8% | 45.8% | 78.7% | 78.5% | 42.6% | 74% | 114% | 96.9% | 81.3% | 
16 | CCOC1Oc2ccccc2C(=O)/C1=N/c1nccs1 (configuration not stated) | 95.2% | 84% | 99.7% | 92.7% | 106% | -23.6% (active) | 111% | 100% | 95.1% | 101% | 84.9% | 51.9% | 78.1% | 102% | 76.9% | 93.5% | 93.9% | 112% | 
17 | COC(=O)Nc1ccc2ccc3c(NC(=O)OC)ccc4ccc1c2c43 (tested in a mixture with another compound) | 65% | 83.3% | 65% | 48.5% | 26.5% | 9.3% (active) | 41.2% | 60% | 30.8% | 86.9% | 25% | 68.8% | 54.1% | 77.6% | 67.7% | 48.2% | 50.7% | 71.7% | 25.4%

From PubChem BioAssay (NCI)
